From PubChem BioAssay
MEKK2wt PB1 HTS – modulators of MEK5 binding to wildtype MEKK2, primary screen, biochemical, multiplex bead flow cytometry, Alexa488-MEK5; Mitogen-activated protein kinase kinase kinase 2 (Homo sapiens), Q9Y2U5; Alexa488-MEK5 binding to MEKK2 WT; actives lie on both sides; binding response (% of control), % at 10 µM; 290,000 tested, 1.1% active; in the data active means binding response below about 67% or above about 130%
CRFBP-R2 block – antagonists of CRF-BP/CRF-R2 complex, primary screen, cell-based, HEK293, calcium dye fluorescence, uHTS | inhibition, % at 11.8 µM | 350,000 tested, 0.59% active | CRF-induced calcium fluorescence;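 active means inhibition of the ligand-induced calcium signal above about 50% at the single tested concentration, limit read from the data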
MEKK2 mut-MEK5 – MEK5 binding signal on mutant MEKK2 PB1, primary screen, biochemical, multiplex bead flow cytometry, Alexa488-MEK5. Alexa488-MEK5 binding to MEKK2 mutant. percent response, % at 10 µM. AID 1530, 2009. 290,000 tested, 0.35% active; in the data active means percent response above about 24%, passing the limit was not always enough
ABCB6 inh MLPCN – ABCB6 transporter inhibitors, primary screen, K562-ABCB6 cells, flow cytometry, MLPCN library | K562-ABCB6 porphyrin accumulation, 1 h; stronger effect = lower value | fluorescence ratio to DMSO, % at 10 µM | 360,000 tested, 0.19% active;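 active means fluorescence ratio to DMSO below 75%, the collection mean minus 3 SD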;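 further: signal is porphyrin accumulated inside mitochondria; lower ratio means ABCB6 inhibition with less porphyrin fluorescence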
MEKK3 PB1 HTS – modulators of MEKK3-MEK5 PB1 binding, primary screen, biochemical, wildtype MEKK3, multiplex bead flow cytometry, Alexa488-MEK5; Mitogen-activated protein kinase kinase kinase 3 (Homo sapiens), Q99759; bead-based flow cytometry, Alexa488-MEK5 binding to MEKK3; actives lie on both sides; 0 = blocked by unlabeled MEK5, 100 = vehicle; binding response (% of control), % at 10 µM; 290,000 tested, 1.4% active; AID 1529, 2009;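 active means binding response more than 3 SD above or below the average of its plate-row segment, actives on both sides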;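 further: Alexa488 bead fluorescence after subtracting the streptavidin-only scavenger bead signal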
Target sequence (Q99759 whole entry, looked up): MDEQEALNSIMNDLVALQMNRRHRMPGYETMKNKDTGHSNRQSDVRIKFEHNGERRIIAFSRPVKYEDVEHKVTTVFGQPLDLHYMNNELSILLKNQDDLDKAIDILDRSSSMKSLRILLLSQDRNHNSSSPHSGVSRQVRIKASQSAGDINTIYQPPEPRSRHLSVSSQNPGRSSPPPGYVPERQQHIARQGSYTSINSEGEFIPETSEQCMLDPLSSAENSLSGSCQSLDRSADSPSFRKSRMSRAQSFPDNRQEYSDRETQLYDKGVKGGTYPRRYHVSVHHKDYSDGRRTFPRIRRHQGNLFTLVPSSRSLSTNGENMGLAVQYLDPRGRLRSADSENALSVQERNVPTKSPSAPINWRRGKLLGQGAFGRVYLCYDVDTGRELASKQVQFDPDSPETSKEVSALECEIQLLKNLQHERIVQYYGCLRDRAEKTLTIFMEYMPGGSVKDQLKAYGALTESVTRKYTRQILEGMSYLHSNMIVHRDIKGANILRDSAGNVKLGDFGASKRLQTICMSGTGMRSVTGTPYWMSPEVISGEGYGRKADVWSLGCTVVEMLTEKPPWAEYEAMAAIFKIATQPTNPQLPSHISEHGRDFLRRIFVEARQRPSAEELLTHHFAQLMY
CRFR2-BP ag – agonists of CRF-BP/CRF-R2 complex, primary screen, cell-based, HEK293, calcium dye fluorescence, uHTS; CRF-binding protein / CRF receptor 2 complex (human); calcium dye fluorescence (FLIPR); percent of saturating CRF peptide response; activation, % at 13.2 µM; 350,000 tested, 0.46% active;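 active means activation of at least 50%, plus an integration ratio under a set limit after plate pattern correction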
MEKK2wt confirm – modulators of MEK5 binding to wildtype MEKK2, confirmation, biochemical, single concentration, multiplex bead flow cytometry; shares compounds with MEKK3 PB1 HTS; Alexa488-MEK5 binding to MEKK2 WT; actives lie on both sides; binding response (% of control), % at 10 µM; 5,900 tested, 2.4% active; AID 1892, 2009; in the data active means binding response below about 16% or above about 210%; inactive means in between
MEKK2mut-MEK5 – mutant MEKK2 PB1-MEK5 binding signal retest – biochemical, single concentration, multiplex bead flow cytometry, confirmation; shares compounds with MEKK3 PB1 HTS; Alexa488-MEK5 binding to MEKK2 mutant; percent response, % at 10 µM; 5,900 tested, 2% active; in the data active means percent response mostly above about 71%, no sharp cut-off; inactive means mostly below about 38%;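 further: higher means compound restores mutant binding toward wildtype level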
MEKK3-MEK5 inh – MEKK3 wild-type PB1 binding to MEK5, inhibitors, confirmation, biochemical, bead multiplex flow cytometry, single concentration, wildtype | shares compounds with MEKK3 PB1 HTS | Alexa488-MEK5 binding to MEKK3; stronger effect = lower value | binding response (% of control), % at 10 µM | 5,900 tested, 1.8% active;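 active means binding response below 72% of control, or above a set upper limit, though filed actives all read lower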
Hits are given with their value; . = inactive; / = no result given; [ ] = dose if it differs, or a comment. Compounds with a hit are over-represented: about 2.9% of the library has one in this group of screens.

SMILES | MEKK2wt PB1 HTS | CRFBP-R2 block | MEKK2 mut-MEK5 | ABCB6 inh MLPCN | MEKK3 PB1 HTS | CRFR2-BP ag | MEKK2wt confirm | MEKK2mut-MEK5 | MEKK3-MEK5 inh
Cc1ccc(C)c(C2=CSC3=NS(=O)(=O)CCN23)c1 | 3.0[inhibitor] | . | . | . | 2.0[inhibitor] | . | . | . | .
Cn1c(=O)c(NC2CCCCC2)c2c3c(cccc31)C(=O)c1ccccc1-2 | 37[inhibitor] | . | . | . | . | . | . | . | .
CN(C(=O)COC(=O)CSc1ccccc1)c1c(N)n(Cc2ccccc2)c(=O)[nH]c1=O | / | . | / | . | / | . | / | / | /
O=C1N=c2ccccc2=C1c1[nH]c(=S)[nH]c1O | . | . | . | . | 66[inhibitor] | . | . | . | .
O=C1CC(c2ccccc2)CN1C(=O)c1cncc(Br)c1 (stereo not given) | . | . | . | . | . | . | / | / | /
Cc1ccc(C2NC(=O)c3ccccc3N2)c(C)c1 (stereo not given) | / | . | / | . | / | . | / | / | /
Fc1ccccc1N1CCN(C(c2ccncc2)c2nnnn2C2CCCC2)CC1 (stereo not given) | . | . | . | . | 77[inhibitor] | . | . | . | .
O=C(/C=C/c1ccccc1)NC1CCS(=O)(=O)C1 (stereo not given) | . | . | . | . | 72.0[inhibitor] | . | . | . | .
Cc1ccc(S(=O)(=O)N2CCN(C(=O)Cn3c(=O)oc4ccccc43)CC2)c(C)c1 | / | . | / | . | / | . | / | / | /
O=S1(=O)CC(N2CCN(CCO)CC2)CN1Cc1cn(Cc2ccccc2)nn1 (stereo not given) | / | / | / | . | / | / | / | / | /
Cc1ccc(-n2nnnc2SCC(=O)NC2CCCc3ccccc32)cc1 (stereo not given) | . | . | . | . | 140.0 | . | . | . | .
C#CCOCCOCCOCCNc1nc(N2CCN(C(=O)[C@H](CCCCN)n3cc([C@@H](N)CC(C)C)nn3)CC2)nc(N2CCN(C(=O)[C@H](Cc3cc4ccccc4[nH]3)n3cc([C@@H](N)Cc4ccc(O)cc4)nn3)CC2)n1 | 187 | . | 60 | . | . | . | 232 | 89 | .
O=C(NCCCN1CCCC1=O)c1ccc(NS(=O)(=O)c2ccc(F)cc2)cc1 | / | . | / | . | / | . | / | / | /
O=C(CSc1nnc2ccccn12)NNC(=O)c1cccc(Cl)c1 | / | . | / | . | / | . | / | / | /
O=C(c1ccc(S(=O)(=O)N2CCCC2)cc1)N1CCCc2ccccc21 | . | . | 27 | . | . | . | . | . | .
CCCCCCCCCCCCCCCC[n+]1cccc2ccccc21 | 157.0 | . | . | . | 133.0 | . | 252.0 | 165.0 | .
CC(=O)Nc1cccc(-c2ccnc3c2CC(C(=O)Nc2cccc(NS(C)(=O)=O)c2)O3)c1 (stereo not given) | / | / | / | . | / | / | / | / | /
COc1cc([N+](=O)[O-])cc(/C=C2/SC(=S)N(Cc3ccccc3)C2=O)c1O | . | . | . | . | . | . | / | / | /
CN(C)CCCN(C(=O)c1ccc(S(=O)(=O)N2CCCCCC2)cc1)c1nc2c(F)cccc2s1 | 134.0 | . | . | . | . | . | . | . | .
CCC(C)c1ccc(N(CC(=O)NC(C)(C)C)C(=O)CNC(=O)c2cccs2)cc1 (stereo not given) | . | . | . | . | . | . | / | / | /
CCOC(=O)c1cccc(NS(=O)(=O)c2ccc(NC(C)=O)cc2)c1 | . | . | . | . | . | . | / | / | /
Cc1ccccc1CN1CCN(CC(=O)NC(C)c2ccccc2)CC1 (stereo not given) | . | . | . | . | . | . | / | / | /
N=c1c2c(-c3ccccc3)c(-c3ccccc3)n(Cc3ccco3)c2ncn1CCCN1CCOCC1 | 149.0 | . | . | . | . | . | . | . | .
